Screening data deposited in PubChem by National Center for Advancing Translational Sciences (NCATS).
Rab9 prom act: activators of Rab9 promoter | Huh7 Rab9 promoter-luciferase reporter, luminescence, 24 h | Potency, µM (series often up to 9.22 µM), actives largely listed as activators | actives 2.8% (n = 320,000) | AID 485297; further: nearly all actives have a fitted effect of over 60% in size
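Measured in stably transfected Huh7 cells bearing a Rab9 promoter–luciferase construct: 24 h compound treatment at 37 °C, followed by luminescence detection.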
Luc counter: Kinase-Glo luciferase inhibition (counter-screen). Q27757. Kinase-Glo luciferase, ATP luminescence, 8 min. Potency, µM (highest dose often 38.3 µM), actives largely listed as inhibitors. actives 0.28% (n = 200,000); further: nearly all actives have a fitted effect of over 60% in size
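Inhibition of Kinase-Glo luciferase light generation was assessed at 10 uM ATP in pH 7.2 imidazole buffer, with luminescence measured after eight minutes at ambient temperature.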
NPC1 promoter act: activators of NPC1 promoter | Huh7 NPC1 promoter luciferase reporter, 24 h | Potency, µM (top dose mostly 9.22 µM), hits mostly activators | actives 2.4% (n = 320,000); further: nearly all actives have a fitted effect of over 60% in size
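Quantitative HTS used a cell-based reporter: Huh7 cells stably bearing the NPC1 promoter upstream of luciferase were treated with compounds for 24 h, and promoter activation was read as luminescence.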
SMN2 splice enh: SMN2 splice variant enhancement | HEK293 SMN2-luciferase splicing reporter, luminescence, 30-36 h | Potency, µM (top dose mostly 46.1 µM), hits mostly activators | actives 2.8% (n = 210,000) | AID 1458; further: nearly all actives have a fitted effect of over 55% in size
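HEK293 cells carry an SMN2 […]–luciferase reporter in which exon 7 inclusion puts luciferase in frame. Cells were plated 10-12 h before compound addition, then incubated 30-36 h at 37C. ONE-Glo luminescence was read; sodium butyrate at 4.5 mM final served as control.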
FLuc modulator: inhibits or activates purified firefly luciferase, miR-21 counter-screen. P08659. purified FLuc, Km substrates, luminescence inhibition. Potency, µM (series often up to 57.5 µM), most hits filed as inhibitors. actives 6.9% (n = 360,000). AID 588342; further: nearly all actives have a fitted effect of over 55% in size
Target sequence (P08659 whole entry, looked up): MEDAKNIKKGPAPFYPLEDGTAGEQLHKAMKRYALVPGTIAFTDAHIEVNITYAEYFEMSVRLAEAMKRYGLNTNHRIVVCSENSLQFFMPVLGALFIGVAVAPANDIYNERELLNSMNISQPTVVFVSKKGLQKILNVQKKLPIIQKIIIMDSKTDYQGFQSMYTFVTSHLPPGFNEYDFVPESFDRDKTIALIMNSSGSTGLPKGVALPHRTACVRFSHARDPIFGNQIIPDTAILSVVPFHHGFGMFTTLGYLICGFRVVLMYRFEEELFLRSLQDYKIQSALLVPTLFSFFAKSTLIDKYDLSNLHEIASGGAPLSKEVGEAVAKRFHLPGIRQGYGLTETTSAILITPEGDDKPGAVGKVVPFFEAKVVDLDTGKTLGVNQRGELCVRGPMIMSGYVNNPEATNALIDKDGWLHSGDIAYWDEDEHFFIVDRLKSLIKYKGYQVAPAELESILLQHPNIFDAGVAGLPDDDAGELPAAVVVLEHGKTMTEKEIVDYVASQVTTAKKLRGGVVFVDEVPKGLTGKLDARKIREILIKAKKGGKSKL
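Biochemical qHTS of compounds, final roughly 60 µM downward over six points, against 10 nM purified firefly luciferase using Km concentrations of substrates (10 uM D-luciferin, 10 uM ATP) in Tris acetate pH 7.5 buffer; luminescence output.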
ELG1 genotoxic: inducers of genotoxicity in HEK293T ELG1-luciferase cells; HEK293T ELG1-luciferase reporter, luminescence, 16 h; Potency, µM (titrated, usually from 46 µM), actives largely listed as activators; actives 1.3% (n = 330,000); further: nearly all actives have a fitted effect of over 60% in size
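Luminescence read-out: rising ELG1-luciferase signal, reflecting elevated ELG1 protein under genetic stress, flags genotoxic compounds. Cells were treated for 16 hr at 37 °C before ONE-Glo detection.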
A number is an active result; n = inactive; u = inconclusive; x = not tested or not shown; [ ] = another dose, or the depositor's remark. Compounds with a hit are over-represented: about 7.5% of the library has one in this group of screens. The call rests on the fitted dose curve; in most records, active means well fitted curve in the direction sought with a large enough effect; inconclusive means small, poorly fitted or top-dose-only effect, or another doubt; inactive means no such curve, though single readings can be large; an effect the other way counts as inactive or inconclusive.

SMILES | Rab9 prom act | Luc counter | NPC1 promoter act | SMN2 splice enh | FLuc modulator | ELG1 genotoxic
CCOC(=O)c1ccc(NC(=O)c2ccc3c(c2)C(=O)N(CC2CCCO2)C3=O)cc1 (centres undefined) | n | x | n | x | n | n
COc1ccc(-c2cc3onc(-c4c(Cl)cccc4Cl)c3c(=O)n2C)cc1 | n | x | n | x | u | n
CN(C)c1ccc(N/C=C/C(=O)c2ccccc2)cc1 | 3.2µM | 4µM | 2.8µM | 3.2µM | 0.27µM | 0.73µM
Cc1ccc2cc3cc(C(=O)NCCCN4CCCC4=O)oc3nc2c1 | n | x | n | x | n | n
CCOc1ccc(NC(=O)Nc2ccccc2SC)cc1 | u | 11µM | 4µM | x | 2.7µM | u
Cc1ccc2oc(=O)c3c4cc(O)c(O)c(C)c4oc3c2c1 | x | n | x | n | x | x
Clc1ccccc1Cn1nc(-c2ccccc2)nc1-c1ccccc1 | n | n | n | n[1.84 µM] | n | n
O=C(Nc1ccc(Nc2ccccc2)cc1)Nc1ccccc1Cl | u | x | u | x | 11µM | u
Cc1c(-c2ccccc2)nnn1-c1ccc(F)cc1F | u | x | u | x | 21µM | u
O=C(Nc1ccc(F)cc1F)c1ccc2c(c1)OCCO2 | 0.63µM | x | 0.5µM | x | 4.8µM | u
O=C(c1cc(-c2ccccc2)nc2ccccc12)N1CCN(c2ccccc2O)CC1 | n | x | n | x | 11µM | n
O=S(=O)(O)C(c1ccccc1)[C@@H](O)c1ccccc1 (some centres undefined) | x | n[7.66 µM] | x | n[9.22 µM] | x | x
COc1ccc(OC)c(CNC(=O)C2CCN(c3nc4ccccc4nc3C(F)(F)F)CC2)c1 | x | x | x | x | n | x
O=C(CCc1nnc(CCCc2ccccc2)o1)N1CCCCCC1 | u | n | u | x | 21.3µM | u
CCc1cc(CNC(=O)CCc2nnc(CCCc3ccccc3)o2)on1 | 3.55µM | n | u | 15.8µM | 19µM | 18.3µM
COc1ccc(-c2noc(-c3ccc(N4CCN(c5ccccc5OC)CC4)c([N+](=O)[O-])c3)n2)cc1 | x | x | x | x | n | x
Cc1ccccc1C(=O)Nc1ccc(C(=O)N/N=C/c2ccccn2)cc1 | n | x | n | x | n | n
CCCOc1ccc(N2CC(C(=O)NC3=NCCS3)CC2=O)cc1 (centres undefined) | n | n | n | n | n | n
Cc1ccc(Cn2c(CN3CCC(C(=O)O)CC3)cc3ccccc32)cc1 | x | x | x | n | n | x
O=C(N/N=C/c1ccsc1)c1c[nH]c2ccccc12 | 2.82µM | x | 3.55µM | x | 10.7µM | 16.4µM
Cc1ccsc1/C=C/C(=O)O | n | n | n | n | n | n
O=C(NCc1ccccc1)c1ccc2c(c1)nc1n2CCOC1 | x | x | x | x | n | x
CC(=O)c1c(C)nc(-c2ccccc2)nc1N | n | n | n | x | u | n
CC(=O)N1CCc2c(sc3c2c(=O)n(-c2cc(Cl)ccc2C)c(=O)n3Cc2ccccc2F)C1 | x | x | x | n | n | x
COc1cccc(C(=O)Nc2sc3c(c2C(=O)O)CCCC3)c1 | n | x | n | x | 21.3µM | n
SMILES | Rab9 prom act | Luc counter | NPC1 promoter act | SMN2 splice enh | FLuc modulator | ELG1 genotoxic
Nc1ccccc1SCC(=O)N1CCc2ccccc21 | u | n | u | n | 17µM | u
Cc1cc(C)cc(NC(=O)C(=O)NCC(c2ccc3c(c2)OCO3)N2CCN(C)CC2)c1 (centres undefined) | x | x | x | x | n | x
CCNC(=S)NNC(=O)c1csc2c1CCC(C)C2 (centres undefined) | n | n | n | n | n | n
Cc1cc(C(=O)Nc2ccc3ccccc3c2)oc1C | 0.79µM | x | 0.63µM | x | 2.1µM | 9.2µM
OCc1cc2c(cn1)[nH]c1ccccc12 | x | x | x | n | x | x
O=C(OCCc1ccccc1)c1cc(O)c(O)c(O)c1 | n | x | n | x | 24µM | u
Cc1ccc(C)c(Nc2cc(C(=O)NCc3cccnc3)c3ccccc3n2)c1 | n | x | n | x | u | n
Cc1cccc(NC(=O)CSc2nc3c(sc4ccccc43)c(=O)n2CCCC(=O)NC2CCCC2)c1 | x | x | x | n | n | x
COC(=O)c1ccccc1NC(=O)COc1ccccc1 | n | n | n | n | u | n
COc1cccc(/C=N/Nc2nc(Nc3ccccc3)nc(-n3nc(C)cc3C)n2)c1O | n | n | n | n | 6.01µM | n
Cc1nn(CC(=O)Nc2cc(F)ccc2F)c(=O)c2cccn12 | x | x | x | x | n | x
COC1OC(CO)C(OC2OC(C(=O)O)C(OC3OC(COS(=O)(=O)O)C(OC4OC(C(=O)O)C(OC5OC(CO)C(OC6OC(C(=O)O)C(OC7OC(COS(=O)(=O)O)C(OC8OC(C(=O)O)=C[C@H](O)C8OS(=O)(=O)O)C(O)C7NC(C)=O)[C@@H](O)C6O)C(O)C5NC(C)=O)[C@@H](O)C4O)C(O)C3NC(C)=O)[C@@H](O)C2O)C(O)C1NC(C)=O (some centres undefined) | x | n | x | n | x | x
COc1ccc(-c2n[nH]c3c2C(c2ccc(Cl)cc2Cl)NC3=O)cc1 (centres undefined) | x | x | x | n | u | x
COc1ccc(C(=O)CSc2nc(C)cc(C)c2C(=O)Nc2ccccc2C)cc1 | x | x | x | x | n | x
Clc1ccc(-c2noc(CN3CCOCC3)n2)cc1 | 3.2µM | x | 2µM | x | u | u
COc1ccc(NC(=O)CCNS(=O)(=O)c2ccc3c(c2)CCC(=O)N3)cc1 | n | n | n | n | n | n
Cc1ccc(CCNC(=O)C2CCC(=O)N(Cc3ccccc3F)C2)o1 (centres undefined) | u | x | u | x | u | 18.3µM
COCCCN(C(=O)c1ccccc1)c1nc(-c2ccc(OC)cc2)cs1 | n | x | n | x | n | n
O=C(Nc1nccs1)c1ccc(N2C(=O)C3CCCCC3C2=O)cc1 (centres undefined) | n | n | n | n | 21µM | u
COc1cc(-c2nnc(NC(=O)c3ccco3)o2)cc(OC)c1OC | n | x | n | x | n | n
O=c1c(C(c2ccccc2)c2c(O)sc3ccccc3c2=O)c(O)sc2ccccc12 | n | n | n | n | 12µM | n
Oc1c(Cl)cc(Cl)cc1/C=C/c1ccc2cccc(O)c2n1 | n | n | n | n | u | n
CCOC(=O)C1CCN(C(=O)c2cn(-c3ccccc3)nc2-c2cccnc2)CC1 | n | n | n | n | 13.5µM | n
Cc1nnc(SCC2=C(C(=O)O)N3C(=O)C(NC(=O)Cn4cnnn4)[C@@H]3SC2)s1 (some centres undefined) | x | n | x | n | x | x
CCCCOC(=O)Nc1ccc(C(C)C)cc1 | u | n | u | 14µM | 9.5µM | u
SMILES | Rab9 prom act | Luc counter | NPC1 promoter act | SMN2 splice enh | FLuc modulator | ELG1 genotoxic
O=C(O)c1cccc(NC(=S)NC(=O)c2ccc(-c3ccc(Cl)cc3)o2)c1 | u | n | n | n | 15µM | n
CC(=O)c1ccc(C(=O)N2CCCC(CNC(=O)c3ccccc3Cl)C2)cc1 (centres undefined) | n | x | n | x | n | n
O=C(NC1CCS(=O)(=O)C1)c1cn(-c2ccccc2)nc1-c1ccccc1 (centres undefined) | n | n | n | n | 15.1µM | n
Cc1ccc(S(=O)(=O)N2CCN(C(=O)c3c(-c4ccccc4)noc3C)CC2)c(C)c1 | n | x | n | x | n | n
COc1cccc(-c2nnn(CC(C)=O)n2)c1 | 2.51µM | n | 2.82µM | 12.6µM | 6.75µM | u
O=C(Nc1ccc(Cl)c(Cl)c1)Nc1nccs1 | n | x | n | x | 13.5µM | n
Cc1ccc(C(=O)Nc2nc(C)c(C(=O)Nc3ccc4c(c3)CCC4)s2)cc1 | n | n | n | 5.6µM | 15µM | 18µM
O=C(COC(=O)c1cccc(-n2cnnn2)c1)c1ccc(F)cc1 | 2.8µM | x | 3.2µM | x | 17µM | u
Cc1cccc(NC(=O)Nc2cccc(C#N)c2)n1 | u | n | u | 16µM | u | n
Cc1nc2cc(-c3ccc(Br)cc3)[nH]n2c(=O)c1Cl | 2.5µM | x | u | x | 9.5µM | 16µM
CCCCc1nc2cc(C(=O)N(C)C3CCOCC3)ccc2o1 | 2.5µM | x | u | x | 13µM | 9.2µM
CNC(=S)SCCOc1ccccc1 | n | x | n | x | 15µM | n
